# Compound activity deposited in PubChem by several laboratories.
# Only some compounds are listed: those with a hit (about 1.7% of all), similar ones and a draw of the others.
# Measles CPE – protection of cells from measles virus | Measles virus-infected cells, CPE protection, absorbance | 140,000 tested, 1.5% active | protection (pct of control), % at 4 µM; in the data active means protection mostly above about 24%, no sharp cut-off; inactive means mostly below about 26%
# PTPN22 act – LYP (human) phosphatase activation; Q9Y2R2; recombinant LYP, DiFMUP fluorescence; 0 = plate median, 100 = signal doubled; activation, % at 2 µM; 96,000 tested, 0.11% active;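 active means activation at 2 µM above a set limit, the mean plus 5 SD, cut at about 37% in these data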
# Target sequence (Q9Y2R2 whole entry, looked up): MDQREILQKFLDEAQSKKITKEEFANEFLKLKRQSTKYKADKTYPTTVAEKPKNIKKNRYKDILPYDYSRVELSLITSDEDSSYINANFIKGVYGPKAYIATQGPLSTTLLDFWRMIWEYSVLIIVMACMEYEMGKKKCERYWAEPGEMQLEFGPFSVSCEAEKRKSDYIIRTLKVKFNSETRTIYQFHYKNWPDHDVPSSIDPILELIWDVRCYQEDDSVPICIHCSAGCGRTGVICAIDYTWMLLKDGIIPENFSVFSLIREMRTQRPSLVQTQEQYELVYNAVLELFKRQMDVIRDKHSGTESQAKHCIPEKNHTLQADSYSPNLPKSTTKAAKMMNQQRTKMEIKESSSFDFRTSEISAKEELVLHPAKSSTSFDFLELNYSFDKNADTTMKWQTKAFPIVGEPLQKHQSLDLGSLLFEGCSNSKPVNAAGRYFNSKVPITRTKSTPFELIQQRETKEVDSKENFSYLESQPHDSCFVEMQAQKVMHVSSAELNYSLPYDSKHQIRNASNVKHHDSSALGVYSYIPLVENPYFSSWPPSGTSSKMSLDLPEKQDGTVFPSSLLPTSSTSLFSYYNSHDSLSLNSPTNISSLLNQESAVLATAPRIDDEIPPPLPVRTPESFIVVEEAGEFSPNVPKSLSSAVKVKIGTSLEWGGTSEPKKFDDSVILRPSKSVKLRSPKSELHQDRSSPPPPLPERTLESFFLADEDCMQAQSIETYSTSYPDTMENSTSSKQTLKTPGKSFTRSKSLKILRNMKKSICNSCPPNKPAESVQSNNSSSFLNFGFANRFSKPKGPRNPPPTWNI
# PTPN22 inh 2 – blocks human PTPN22 phosphatase activity | recombinant LYP catalytic domain, DiFMUP fluorescence | inhibition, % at 2 µM | 96,000 tested, 0.21% active;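 active means inhibition at 2 µM at or above a set limit, the screen mean plus 3 SD, cut at about 24% in these data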;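 further: 0% = DMSO with enzyme and 100% = enzyme fully blocked by orthovanadate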
# Active calls of the source: *; nt = no result shown.
SMILES,Measles CPE,PTPN22 act,PTPN22 inh 2
Cc1onc(-c2ccccc2)c1C(=O)NC(=S)NNC(=O)c1ccc(O)cc1O,8.0,nt,nt
CC1CC(C)CN(C(=O)COC(=O)c2ccc[nH]c2=O)C1 (stereo not given),3.5,-3.0,2.6
COc1cccc(/C=N/n2c(N)c(S(=O)(=O)c3cccs3)c3nc4ccccc4nc32)c1,nt,13.4,-9.6
OC(COCc1cccs1)CN1CCN(c2ccccc2Cl)CC1 (stereo not given),19.7,nt,nt
CC1=NN(c2nc(-c3ccc(C)cc3)cs2)C(=O)C1N=Nc1cccc(C)c1 (stereo not given),3.5,nt,nt
CO[C@@H]1O[C@@H]2COC(c3ccccc3)O[C@@H]2[C@@H](OC)[C@@H]1O (stereo not given in full),5.6,-6.8,6.3
CC(C)=CC(=O)OCC(=O)Nc1ccc(Cl)cn1,13.9,-15.9,16.8
N#C/C(=C(/O)CN1CCCCC1)c1nc(-c2ccc(Cl)cc2)cs1,80.5*,4.7,0.0
Cc1cc(C)cc(NC(=O)CSc2ccc(-c3cccs3)nn2)c1,40.8*,nt,nt
Cn1c[n+](C)cc1/C=N/O,19.3,-1.2,-1.0
COc1cc2c(cc1OC)-c1cc(Nc3ccc4c(c3)OCCO4)nc(=O)n1CC2,7.8,-13.5,9.9
Cc1ccc(-c2nc3cc(N)ccc3o2)cc1,6.9,-11.3,13.4
CCOc1ccc(OCC)c(S(=O)(=O)N2CCCCC2)c1,15.8,nt,nt
CC(=O)Nc1nonc1NC(=O)c1ccc(C(C)(C)C)cc1,2.3,-58.6,58.5*
CC(=O)Nc1sc(N)nc1-c1ccccc1,35.0*,-10.8,8.8
CC(C)CC(=O)Nc1ccc(S(=O)(=O)NCc2ccco2)cc1,3.7,-2.9,5.4
CC(NC(=O)Cc1cccs1)c1ccc2c(c1)OCO2 (stereo not given),12.3,-1.1,-0.3
COc1ccc(-c2nc(NC(=O)CSc3nnc4ccccn34)ns2)cc1,2.2,2.4,2.9
N#CCSc1nnc2c(Cl)cc(Cl)cn12,36.9,1.2,-3.0
Cc1cc(C)c2cc(C#N)c(N3CCCC3)nc2c1,37.8*,-1.1,0.5
CCC(C(=O)N1CCc2cc(OC)c(OC)cc2C1)c1ccccc1 (stereo not given),14.7,-12.1,15.4
O=C(COC(=O)CCCNC(=O)c1ccc(Cl)cc1)Nc1ccc(Br)cc1,111.9*,nt,nt
O=C(OCC1OC(n2cnc3c(N(C(=O)c4ccccc4)C(=O)c4ccccc4)ncnc32)C(O)C1F)c1ccccc1 (stereo not given),5.2,-58.6,59.9*
COc1ccc(/C(N)=N/OC(=O)Cc2ccccc2OC)cc1,5.2,-6.4,9.0
CCC1CCCCN1S(=O)(=O)c1ccc(S(=O)(=O)N(Cc2ccccn2)CC2CCCO2)cc1 (stereo not given),9.3,nt,nt
SMILES,Measles CPE,PTPN22 act,PTPN22 inh 2
COC(=O)c1ccc(C)c(NC(=O)CCc2ccc(OC)cc2)c1,9.1,nt,nt
CCOC(=O)CCSc1nc(C)c2ccccc2n1,56.4*,-3.1,1.7
Fc1ccc(-c2nnn(Cc3nc4ccccc4s3)n2)cc1,46.3*,2.7,-4.1
CC12CCC(=O)N1c1ccccc1C(=O)N2c1ccccc1 (stereo not given),17.6,1.4,-4.9
COc1ccc2c(C)cc(SCC(=O)Nc3c(C)n(C)n(-c4ccccc4)c3=O)nc2c1,11.7,-46.0,47.1*
CCC(=O)NNc1ncnc2ccccc12,91.8*,nt,nt
CC(C)C(=O)Nc1ccc(C(=O)N2CCN(C(=O)c3ccco3)CC2)cc1,8.9,5.3,-7.9
OC(COCc1cccs1)CN1CCN(c2cccc(Cl)c2)CC1 (stereo not given),53.6*,nt,nt
CCOCN(C(=O)Cn1c(CO)nc2ccccc21)c1c(C)cccc1CC,34.6*,-0.1,-1.1
COc1cc([N+](=O)[O-])ccc1NC(=O)Cc1ccc(F)cc1,5.3,nt,nt
CNCc1ccccc1Sc1ccc(OC)c(OC)c1,40.1*,-1.6,3.6
CC1CCCN(C(=S)NCc2ccccc2)C1 (stereo not given),23.3,nt,nt
Cc1cccc(N(CC(=O)NC2CCCC2)C(=O)CCCC(=O)Nc2ccccn2)c1,5.0,-12.2,12.2
COc1ccc(CNC(=O)C2CC(c3ccccc3[N+](=O)[O-])=NO2)cc1 (stereo not given),35.8*,-5.4,7.0
O=C(NNC(=O)C1CCCCC1)c1cnccn1,4.8,3.4,-0.8
Cc1nc(SCC(=O)Nc2ccc3c(c2)OCO3)c(C#N)c2c1CCCC2,42.2*,-6.5,3.3
CCCn1c(C)cs/c1=N\C(=S)Nc1ccccc1,43.5*,nt,nt
CCC(=O)N1CCc2cc(Br)cc(S(=O)(=O)CC(=O)OC)c21,27.7,5.8,-6.2
Cc1cccc(C(C)(C)C)c1OCCn1ccnc1,26.0*,3.3,-7.9
CCOC(=O)c1c(C)n(C)c2cc(-c3ccc(C)cc3)c(O)cc12,10.9,nt,nt
Cc1ccc(NS(=O)(=O)c2ccc(OCC(=O)NCc3ccco3)cc2)cc1,53.3*,16.2,-16.4
COc1ccccc1S(=O)(=O)n1cc(Cc2ccccc2)c(N)n1,5.6,-4.0,-1.2
CCC(=O)N1CCc2cc(Br)cc(S(=O)(=O)NCC3CCCO3)c21 (stereo not given),8.7,nt,nt
Cc1cc(C)c(NC(=O)c2sc3nc4c(cc3c2N)C(=O)CC(C)(C)C4)c(C)c1,13.6,nt,nt
CC1=CS(=O)(=O)CC1Sc1nc2ccccc2[nH]1 (stereo not given),20.0,nt,nt
SMILES,Measles CPE,PTPN22 act,PTPN22 inh 2
Cc1cccc(CSC2=CS(=O)(=O)c3ccccc3N2)c1,42.4*,9.1,-11.8
Cc1cc(N2CCN(C(c3ccccc3)c3ccccc3)CC2)n2ncnc2n1,28.9,-6.3,4.6
C=CCSc1nc2ccccc2n1S(=O)(=O)c1ccc(C)cc1,4.9,-1.4,1.1
FC(F)(F)c1cc(-c2cccs2)nc(-n2cc(Br)cn2)n1,7.6,-5.9,8.1
OCCCc1nc2n(n1)C(c1cccs1)C=C(c1ccccc1)N2 (stereo not given),63.8*,0.8,-1.5
Cc1ccc(NC(=O)CCC(=O)NNC(=O)c2ccco2)c(C)c1,25.3*,-12.0,16.1
CCS(=O)(=O)Nc1cccc(-c2nc3cccnc3s2)c1C,0.2,-6.5,4.4
Nc1nc(SCC(=O)Nc2ccccc2)nc2nc3c(cc12)CCCC3,16.8,nt,nt
COc1cccc(C(=O)Nc2cnc(NC(=O)c3ccco3)cc2C)c1,9.0,17.5,-19.1
Cc1ccc(COCCN2CCN(S(=O)(=O)c3ccc(C)cc3)CCC2=O)cc1,3.4,nt,nt
COc1ccc(CSc2nnnn2-c2ccccc2)cc1,22.2,18.0,-16.1
O=C1COc2ccc(OCc3ccc(F)cc3)cc21,25.1,6.4,-8.3
CCOc1ccc(NC(=O)CN2CCN(CC(=O)Nc3ccc4c(c3)OCO4)CC2)cc1,2.8,-6.0,10.1
CCOC(=O)N1CCN(c2nc(C)c3c(n2)CCCC3=O)CC1,3.4,-1.7,2.9
COc1ccc2c(CC(=O)Nc3c(C)n(C)n(-c4ccccc4)c3=O)coc2c1,4.8,-1.0,-1.5
O=C(c1ccco1)N1CCN(C(=O)C2CCCc3c2[nH]c2ccc(Cl)cc32)CC1 (stereo not given),81.8*,-8.5,6.0
O=C(C1CCN(S(=O)(=O)c2ccc(Br)s2)CC1)N1CCc2ccccc21,2.2,2.1,-0.4
Cc1cc(C(=O)COC(=O)C2=NNC(=O)CC2)c(C)n1-c1ccccc1,8.3,-5.5,8.7
CCCc1nc(SCC(=O)N2c3ccccc3CC2C)c2c(C)c(C)sc2n1 (stereo not given),8.3,-5.6,3.1
Cc1nc2ccccc2c(=O)n1/N=C/c1ccccn1,6.9,-9.5,6.7
OCCCc1nc2n(n1)C(c1ccccc1)C=C(c1ccc(F)cc1)N2 (stereo not given),6.1,-0.9,1.0
CCC1(C)CC(c2csc(N)n2)CCO1 (stereo not given),65.0*,-1.1,0.5
